From PubChem
Only some compounds are listed: those with a hit (about 1.4% of all), similar ones and a draw of the others.
GRP78 ERSR act = induces the endoplasmic reticulum stress response in human glioma cells. U87-MG GRP78 promoter luciferase reporter, 16 h. Potency, µM, for inactives: at the top dose activation, usual class: activators. actives 0.02% (n = 420,000); note: potency is the fitted concentration of half-maximal effect; series mostly up to about 76 µM; % of control where 0% means no effect; nearly all actives have a fitted effect of over 35% in size
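ERSR induction read as luciferase luminescence (Bright-Glo, 10 min at room temperature) in stably transfected human U87-MG glioma cells exposed to compounds for 16 h, using GRP78 as sensor.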
RXFP1 antag = antagonists of human relaxin receptor RXFP1; AID 1259400; activity change, negative = inhibition, % at 57.5 µM; actives 0.59% (n = 350,000); Q9HBX9; HEK293-RXFP1, relaxin-stimulated cAMP HTRF, 30 min; hits give low values;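 active = activity change of -60% or lower, but not beyond a set lower limit; inconclusive = change between -60% and -40%, or beyond the set limit; inactive = change above -40%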; note: % is set by controls: 0 for no effect and ±100 for the full control effect
PTHR1 agonist = agonists of human PTHR1 parathyroid hormone receptor | actives 0.075% (n = 410,000) | Q03431 | AID 743266 | Potency, µM (highest dose often 115 µM), inactives show at the top dose activation, actives largely listed as activators | HEK293 GP2 PTHR1 cells, GloSensor cAMP luminescence, 1 h; note: potency is the fitted concentration of half-maximal effect; nearly all actives have a fitted effect of over 55% in size
Target sequence (Q03431 whole entry, looked up): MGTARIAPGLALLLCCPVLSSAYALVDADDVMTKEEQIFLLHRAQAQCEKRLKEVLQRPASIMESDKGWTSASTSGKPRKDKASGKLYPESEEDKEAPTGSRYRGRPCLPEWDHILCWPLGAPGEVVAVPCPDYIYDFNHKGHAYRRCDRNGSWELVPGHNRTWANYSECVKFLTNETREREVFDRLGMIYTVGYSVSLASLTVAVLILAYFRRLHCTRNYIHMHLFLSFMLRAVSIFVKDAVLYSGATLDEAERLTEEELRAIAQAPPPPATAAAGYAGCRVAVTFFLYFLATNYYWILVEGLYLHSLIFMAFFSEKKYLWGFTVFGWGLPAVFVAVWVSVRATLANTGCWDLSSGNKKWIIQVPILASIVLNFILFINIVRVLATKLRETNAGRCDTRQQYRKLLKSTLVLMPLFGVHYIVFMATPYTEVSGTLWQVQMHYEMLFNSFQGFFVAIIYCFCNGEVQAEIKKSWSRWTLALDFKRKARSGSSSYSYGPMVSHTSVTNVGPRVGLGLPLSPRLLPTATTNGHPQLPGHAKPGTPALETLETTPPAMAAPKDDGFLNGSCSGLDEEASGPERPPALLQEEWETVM
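HEK-293-derived GP2 cells expressing PTHR1 and a GloSensor cAMP reporter, 3,000/well, plated overnight, given luciferin plus IBMX (each 0.5 mM as added) for 1 h at 37 °C, then compound for 1 h at 37 °C. Luminescence was read after 15 min at room temperature.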
RXFP1 agonist = agonists of human relaxin receptor RXFP1; HEK293T-RXFP1 cAMP TR-FRET, 30 min; response scale: percent of porcine relaxin response, buffer zero; AID 2676; Potency, µM (highest dose often 57.5 µM), without a hit: top-dose activation, hits mostly activators; actives 0.3% (n = 370,000); note: potency is the fitted concentration of half-maximal effect; % is set by controls: 0 for no effect and ±100 for the full control effect; nearly all actives have a fitted effect of over 60% in size
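HEK293 cells stably expressing RXFP1, treated 30 min at 37C with compounds plus PDE4 inhibitor Ro 20174; cAMP measured by HTRF TR-FRET. Normalized to buffer and 29 nM porcine relaxin; EC50 by Hill fit.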
KCNH2 WT inh = KCNH2 (human, wildtype) channel inhibition | U2OS, BacMam KCNH2, thallium flux FluxOr; hits give low values | activity change, % at 1.84 µM | actives 0.37% (n = 340,000) | AID 720551;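 active = maximum activity change below -70%; inconclusive = maximum activity change between -70% and -50%; inactive = maximum activity change above -50%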; note: % is set by controls: 0 for no effect and ±100 for the full control effect
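U2OS cells transduced with wild-type KCNH2 virus are loaded with FluxOr dye for 45 min, and thallium flux is measured in kinetic reads before and after stimulation buffer. Rate constants are normalized to DMSO controls.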
KCNH2 3.1 block = KCNH2 3.1 (human) potassium channel inhibition; activity change, % (tested at about 1.8 µM); U2OS KCNH2 3.1, thallium flux FluxOr; hits give low values; AID 720553; actives 0.95% (n = 340,000);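 active = maximum activity change below -70%; inconclusive = maximum activity change from -70% to -50%; inactive = maximum activity change above -50%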;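 note: thallium influx rate constant from kinetic fluorescence after stimulation buffer; % is set by controls: 0 for no effect and ±100 for the full control effect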
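U2OS cells transduced with KCNH2 3.1 mutant virus (1.77 x 10^8 /mL, 4 h), plated overnight at 37 C, loaded 45 min with FluxOr dye plus Red40 quencher. Thallium flux rate constant from kinetic reads after stimulation buffer, normalised to controls.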
The depositor's hits bear a star; i = inactive; u = inconclusive; x = not tested or not shown; ! = not confirmed by another sample; [ ] = remark or other dose. Unless noted, calls come from the whole dose curve; as a rule, active = well fitted curve in the direction sought with a large enough effect; inconclusive = small, poorly fitted or top-dose-only effect, or another doubt; inactive = no such curve, though single readings can be large; an effect the other way counts as inactive or inconclusive.

SMILES | GRP78 ERSR act | RXFP1 antag | PTHR1 agonist | RXFP1 agonist | KCNH2 WT inh | KCNH2 3.1 block
Cc1cccc(NC(=O)CN2C(=O)S/C(=C\c3cc(C)n(C)c3C)C2=O)c1 | -7.7% | -7.6 | -56.7% | 3.0% | 1.2 | -22.5
CC(C)(C)c1csc(NC(=O)c2cccnc2)n1 | 7.5% | -5.2 | -38.4% | 1.8% | -14.5 | -0.5
Cn1c(CNC(=O)c2ccco2)nnc1SCC(=O)N1CCN(c2ccccc2F)CC1 | -3.9% | -93.5* | u | -2.5% | 9.9 | 4.4
COc1ccc(CNS(=O)(=O)c2ccc(F)c(C(=O)Nc3c(C)cc(C)cc3C)c2)cc1 | 2.1% | -1.5 | -29.6% | 4.1% | x | x
OC1(c2ccc(Br)cc2)CCN(Cc2cccc(Br)c2)CC1 | -3.4% | -18.8 | -1.8% | 0.3% | 26.2 | -76.5*
CC(C)(C)OC(=O)C[C@H]1C/C=C\C[C@@H](CC(=O)N(CCO)Cc2ccccc2)C(=O)NCCOC1=O | -3.3% | x | i | x | 0.7 | 9.4
Cc1nnc(Sc2cc(NCCCO)c([N+](=O)[O-])c3nonc23)s1 | -17.4% | -68.2* | -78.4% | 25.1% | -5.0 | 24.2
COc1cccc(C2=C(C(C)=O)Sc3nncn3N2C(C)=O)c1 | 0.0% | -17.7 | i | 4.3% | x | x
Cc1cc(OCc2ccccc2)ccc1/C(O)=C1/C(=O)C(=O)N(Cc2cccnc2)C1c1ccncc1 (stereo unspecified) | 0.5% | 24.4 | i | 25.1µM* | -8.5 | 1.2
Cn1nc(-c2ccccc2)c(-c2ccccc2)c(C(=O)Nc2ccccc2C(N)=O)c1=O | -1.1% | -22.8 | -15.6% | 1.1% | x | x
C[C@@H]1CN(CCCn2c3ccccc3c3ccccc32)C[C@H](C)N1 | -6.5% | -96.7* | x | 3.0% | x | x
O=C(OCc1ccccc1)N(CCCCN(CCCNCc1ccccc1)C(=O)OCc1ccccc1)CCCNCc1ccccc1 | -13.9% | -94.1* | -35.5% | x | 15.5 | -8.0
Cc1ccc(C)c(NC(=O)c2ccccc2C(=O)c2ccccc2)c1 | x | x | x | 0.5% | x | x
CCOC(=O)c1ccc(NC(=O)C2CCCN(c3cnccn3)C2)cc1 (stereo unspecified) | 19.7% | -61.4*! | -1.3% | -2.1% | -4.8 | 13.4
O=C(NCc1ccccc1)C12CN(Cc3ccccc3)CC1C(c1cccc([N+](=O)[O-])c1)=NO2 (stereo unspecified) | -4.2% | x | -28.4% | 1.4% | -31.8 | -15.4
O=c1c2c3c(sc2ncn1/N=C/c1cccnc1)CCCC3 | 3.6% | -20.1 | -0.8% | 3.5% | 8.7 | -77.3*
Cc1ccc([C@H]2C[C@H](n3cc(COC(=O)c4ccccc4)nn3)[C@@H](O)CN2Cc2cccs2)cc1 | -1.0% | -4.4 | i | x | -10.6 | -13.6
COc1ccc(-c2cc(C(=O)Nc3ccc(OC)cc3OC)no2)cc1 | -2.9% | 2.7 | i | 0.0% | 1.6 | -108.3*
CCc1ccc(NC(=O)C2CCN(c3ncnc4c3nc3n4CCCCC3)CC2)cc1 | -2.2% | 8.4 | -12.5% | 3.2% | 0.9 | -16.0
O=C(Nc1ccc(Cl)cc1)c1cc2c(cc1O)[nH]c1ccccc12 | -2.6% | -64.4* | -37.3% | 4.8% | -7.8 | 3.2
COc1ccc(NC(=O)CSc2nnc(Cn3nnc4ccccc43)n2C)cc1 | -6.8% | -18.6 | i | 0.5% | -11.0 | 9.6
CC1CCCCN1CCCNC(=O)C1CCN(c2nnc(-n3cccc3)s2)CC1 (stereo unspecified) | -1.6% | 20.4 | u | -0.2% | 23.5 | -200.7*
CCOc1ccccc1NS(=O)(=O)c1c(C)noc1C | -1.2% | -2.3 | -2.9%[57.5 µM] | 0.4% | -1.7 | -1.5
C=CCNc1ncnc2c1ncn2[C@H]1CN(Cc2ccc(F)cc2)C[C@@H](CO)O1 | -0.1% | x | i | x | x | x
CC(=O)Nc1ccc(S(=O)(=O)NCC2CCC(C(=O)NCc3ccccc3)CC2)cc1 (stereo unspecified) | -1.2% | -1.8 | -18.4% | -0.8% | x | -4.2
C=CCc1cc(OC)ccc1OCC(O)CN1CCN(c2ccc(OC)cc2)CC1 (stereo unspecified) | -3.0% | -8.4 | 19.8%[57.5 µM] | 0.0% | 59.6 | -81.6*!
COc1ccc(O)c(CN2CCN(C/C=C/c3ccccc3)CC2)c1 | 1.9% | 1.9 | -1.1%[57.5 µM] | 0.1% | 34.4 | 5.7
CCN1CCN(S(=O)(=O)c2ccc(OC)c(Br)c2)CC1 | -5.6% | -4.7 | -0.4% | 0.1% | -88.5* | -0.3
